# Experimental data from the supplement of paper PMC6555819.
# Tests used:
# Assay in all cases: PBM binding z-score (relative to random genomic background probes); higher = stronger binding; sequences stand for … in GC…GCGATTGACAGCGTAGAATGAAGG
# [1] = test system: PPARg:RXRa DBDmut IVT, anti-RXR (DBD mutation: RXRa K156A/R161A, NR concentration 270 nM, RXRa partner concentration 90 nM)
# Summary of the method: (§1)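 Ligand-free nuclear receptor dimers were applied to custom Agilent 4×180K protein-binding microarrays whose double-stranded probes carried direct-repeat seeds, single-nucleotide variants, half-site ablations and random human genomic background sequences in 34-nt variable regions. Incubation lasted 1 h. Binding z-scores were computed against the random background probes from regression-normalized fluorescence.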
# [2] = test system: PPARg:RXRa IVT, anti-PPARg (NR concentration 270 nM, RXRa partner concentration 90 nM)
# Summary of the method: as §1
# [3] = test system: PPARg DBDmut:RXRa IVT, anti-PPARg (DBD mutation: PPARg1 K132A/R137A, NR concentration 270 nM, RXRa partner concentration 90 nM)
# Summary of the method: as §1
# [4] = test system: PPARg DBDmut IVT, anti-PPARg (DBD mutation: PPARg1 K132A/R137A, NR concentration 270 nM)
# Summary of the method: as §1
# [5] = test system: PPARg homodimer (NR concentration 180 nM)
# Summary of the method: as §1
# [6] = test system: PXR:RXRa (NR concentration 270 nM, RXRa partner concentration 90 nM)
# Summary of the method: as §1
# [7] = test system: PXR homodimer (NR concentration 270 nM)
# Summary of the method: as §1
# [8] = test system: RARa:RXR (NR concentration 270 nM, RXRa partner concentration 90 nM)
# Summary of the method: as §1
# [9] = test system: RARa homodimer (NR concentration 270 nM)
# Summary of the method: as §1
# [10] = test system: RARb:RXRa (NR concentration 270 nM, RXRa partner concentration 90 nM)
# Summary of the method: as §1
# [11] = test system: RARb homodimer (NR concentration 270 nM)
# Summary of the method: as §1
# [12] = test system: RARg:RXRa (NR concentration 270 nM, RXRa partner concentration 90 nM)
# Summary of the method: as §1
# [13] = test system: RARg homodimer (NR concentration 270 nM)
# Summary of the method: as §1
# [14] = test system: RXRa DBDmut IVT, anti-RXR (DBD mutation: RXRa K156A/R161A, NR concentration 90 nM)
# Summary of the method: as §1
# [15] = test system: RXRa homodimer (NR concentration 180 nM)
# Summary of the method: as §1
# [16] = test system: THRa:RXRa (NR concentration 90 nM, RXRa partner concentration 90 nM)
# Summary of the method: as §1
# [17] = test system: THRa homodimer (NR concentration 90 nM)
# Summary of the method: as §1
# [18] = test system: VDR:RXRa (NR concentration 270 nM, RXRa partner concentration 90 nM)
# Summary of the method: as §1
# [19] = test system: VDR homodimer (NR concentration 270 nM)
# Summary of the method: as §1
Sequence,PBM binding z-score [1],PBM binding z-score [2],PBM binding z-score [3],PBM binding z-score [4],PBM binding z-score [5],PBM binding z-score [6],PBM binding z-score [7],PBM binding z-score [8],PBM binding z-score [9],PBM binding z-score [10],PBM binding z-score [11],PBM binding z-score [12],PBM binding z-score [13],PBM binding z-score [14],PBM binding z-score [15],PBM binding z-score [16],PBM binding z-score [17],PBM binding z-score [18],PBM binding z-score [19]
CTACGAAGGTGAACAAGGTCGTTGATTACTATTC,2.27,2.28,0.435,0.389,0.63,2.98,1.39,2.46,0.451,2.33,2.4,2.2,1.98,1.51,2.21,2.91,1.08,6.15,2.46
CAAACTAGGTCAAGGTCAAACTCGGTTTGTGCCA,7.83,8.72,1.79,1.1,2.32,5.44,2.6,5.03,1.19,5.27,5.07,6.04,6.55,3.28,5.73,4.64,3.95,5.49,3.81
TCTTGTAGATCAAAGGGTAAGAAAGCCGAAGCCT,1.69,1.86,-0.0494,-0.151,-0.138,0.0425,-0.478,0.483,-0.0812,0.507,-0.068,0.11,-0.178,0.629,0.585,-0.022,-0.878,0.126,-0.525
CAAACTAGGTCAAGAGGTCAATGTCCGCTTCCCG,8.38,8.12,2.46,0.644,3.95,5.63,1.52,6.79,2.12,5.3,5.98,7.68,7.46,2.81,7.85,4.21,2.55,5.64,4.02
TCTCGGCGGACACGAAAGGTCAGAGCTCGACATC,1.12,0.541,-0.347,-0.845,1.83,3.15,-0.247,3.71,0.345,3.56,4.12,4.12,4.06,0.462,3.66,2.55,0.2,2.19,0.543
CCGAGTAGGTTATGGGGCATTGAGGCAACGGTGA,3.23,3.52,-0.234,0.034,1.19,-0.0257,0.241,0.37,0.756,0.976,1.14,0.411,0.507,-0.0381,0.499,0.886,0.453,0.258,-0.13
CCTTTCGGGTCACGAGGTTATAGCACGACGAGCG,3.85,5.47,3.53,2.42,2.82,4.93,0.795,6.44,0.862,4.99,4.31,6.29,5.8,2.08,7.39,4.52,3.83,5.31,2.77
CCTCGGAGGACAACAGGAGGTGAGAGCTGCCAGA,0.262,0.245,-1.46,-1.64,-0.411,-0.513,-0.0477,-0.183,-0.132,1.13,1.05,0.71,1.35,-0.141,-0.117,1.44,0.525,-0.342,-0.285
ATACCAAGGTGATCGTGAGGTCGTTAATACTAAC,0.582,1.08,0.575,0.441,1.01,3.26,1.7,2.15,0.0918,1.44,1.68,1.93,0.856,0.881,1.32,3.3,2.44,3.1,3.04
GCCACTGGGGCAAAGCAGGTTACCATAAGGTTGG,5.67,5.29,0.444,-0.613,0.322,0.224,-0.707,1.06,-0.774,1.01,1.08,0.357,0.651,-0.861,0.287,2.79,-0.169,-0.0502,-0.617
ACTATTAGTTGAGACGGGGGCAACCGATAGGTTG,1.48,3.27,5.1,7.99,1.63,2.63,0.549,2.25,0.997,1.94,1.92,2.03,1.77,1.55,1.42,3.01,1.12,2.71,1.98
CGTCAAAGTTCAAAGTAACGTAACAGAAAGCAGC,0.465,1.58,1.23,1.35,3.3,4.68,3.73,3.43,1.73,4.9,3.42,5.52,5.99,4.98,4.88,1.72,-0.272,4.09,4.15
CGTCCAAGGTCAGCAAGTCAGTGAAAGCGACGTG,2.61,2.52,-0.905,-1.02,2.24,2.38,0.119,3.13,0.523,4.99,3.99,5.01,6,2.5,4.02,3.42,1.67,–,1.03
CCTACTGGGCCAAAAAGGTCATTGCTGCCGATAA,4.17,4.29,0.288,-0.116,3.92,4.87,3.45,5.19,0.902,3.98,4.46,4.63,4.02,0.7,4.99,2.99,0.486,4.46,2.98
ATCTCTAGGTAATGATAGTTCAGTGAATGCAAAT,2.25,2.17,1.1,1.74,1.21,1.12,0.747,0.583,0.965,0.694,0.921,0.493,0.864,0.246,0.462,0.79,0.35,0.849,0.644
